These results are taken from ChEMBL document CHEMBL4513141, “CO-ADD screening of NIH (USA) - Clinical Collection” (2021).

For orientation: Inhibition means the relative decrease from the control value, in per cent.

The subject of test [1] is Klebsiella pneumoniae. The note with it: Concentration 20 uM; ASSAY_TEST Inhibition of Bacterial Growth; detection method Absorption (OD600); MEDIA CAMHB; plate type 384well; NBS; CORNING #3640; time 18 hr.
In test [2] the test system is Candida albicans. To be noted: 20 µM.
The test system of test [3] is Cryptococcus neoformans. To be noted: Concentration 20 uM; ASSAY_TEST Inhibition of Fungal Growth; detection method Resazurin; Absorption (OD600-OD570); plate type 384well; NBS; CORNING #3640. A general note: Resazurin is reduced to fluorescent resorufin, in cell work by metabolically active cells.

Molecules are shown by their SMILES. Measured potencies and affinities stand elsewhere.

Consider `CC1(C)O[C@@H]2C[C@H]3[C@@H]4C[C@H](F)C5=CC(=O)C=C[C@]5(C)[C@@]4(F)[C@@H](O)C[C@]3(C)[C@]2(C(=O)CO)O1` [FLUOCINOLONE ACETONIDE], for which the results for the Inhibition in test [1], in test [2] and in test [3] were -0.92%, 5.45% and 6.47%, respectively.

For `NNCCc1ccccc1.O=S(=O)(O)O` [PHENELZINE SULFATE], the Inhibition is 6.23% in test [1], 4.34% in test [2] and -10.12% in test [3].

Regarding `Cl.O=C(O)/C=C/c1ccc(Cn2ccnc2)cc1`, the Inhibition in test [1] was 3.67%; in test [2] it was 3.2%; in test [3] it was -5.32%.

`CCCNC(C)C(=O)Nc1ccccc1C.Cl` (configuration not stated) [PRILOCAINE HYDROCHLORIDE]: the Inhibition in test [1] is 10.6%; in test [2], 2.91%; in test [3], -8.37%.

Take `NC(CO)(CO)CO.O=C(c1ccccc1)c1ccc2n1CCC2C(=O)O` (configuration not stated) [KETOROLAC TROMETHAMINE]: the Inhibition was 3.11% in test [1], -0.08% in test [2] and -4.39% in test [3].

With `CSc1ccc2c(c1)N(CCC1CCCCN1C)c1ccccc1S2.Cl` (configuration not stated) [THIORIDAZINE HYDROCHLORIDE], the values for the Inhibition in test [1], in test [2] and in test [3] were 9.7%, 4.12% and 4.01%, respectively.

`CC(=O)NS(=O)(=O)c1ccc(N)cc1` [SULFACETAMIDE]: the figures for the Inhibition in test [1], in test [2] and in test [3] were 11.67%, 1.53% and 0.24%, respectively.

Consider `Cc1cnc(C(=O)NCCc2ccc(S(=O)(=O)NC(=O)NC3CCCCC3)cc2)cn1` [GLIPIZIDE], for which the figures for the Inhibition in test [1], in test [2] and in test [3] were 8.44%, 3.06% and -1.88%, respectively.

Take `COc1cc(C)c(/C=C/C(C)=C/C=C/C(C)=C/C(=O)O)c(C)c1C` [ACITRETIN]: the values for the Inhibition in test [1], in test [2] and in test [3] were 7.64%, 3.07% and -7.56%, respectively.

For `CN(Cc1cnc2nc(N)nc(N)c2n1)c1ccc(C(=O)N[C@@H](CCC(=O)O)C(=O)O)cc1.O`, the values for the Inhibition in test [1], in test [2] and in test [3] were 9.2%, 12.2% and -1.89%, respectively.

`CC(O)CO.N[C@@H](C(=O)N[C@@H]1C(=O)N2C(C(=O)O)=C(CSc3c[nH]nn3)CS[C@H]12)c1ccc(O)cc1`: the results for the Inhibition in test [1], in test [2] and in test [3] were 6.28%, 12.3% and -40.25%, respectively.

On to `Cl.c1ccc2c(c1)CCCC2C1=NCCN1` (configuration not stated) [TETRAHYDROZOLINE HYDROCHLORIDE], for which the Inhibition is 14.26% in test [1], 3.03% in test [2] and -3.23% in test [3].

For the molecule `CCCCC1=NC2(CCCC2)C(=O)N1Cc1ccc(-c2ccccc2-c2nnn[nH]2)cc1` [IRBESARTAN], the Inhibition in test [1] was 7.4%; in test [2], -0.2%; in test [3], 0.28%.

For the molecule `CCN(CC)CCNC(=O)c1ccc(N)cc1.Cl` [PROCAINAMIDE HYDROCHLORIDE], the Inhibition was -3.79% in test [1], 0.33% in test [2] and 3.84% in test [3].

With `CC(=O)O.CNC(=N)NCCC[C@H](N)C(=O)O` [TILARGININE ACETATE], the Inhibition was -3.72% in test [1], 2.96% in test [2] and -3.5% in test [3].

Regarding `CC(N)C12CC3CC(CC(C3)C1)C2.Cl` (configuration not stated) [RIMANTADINE HYDROCHLORIDE], the Inhibition in test [1] was 8.19%; in test [2], 2.89%; in test [3], -3.72%.

As for `C#C[C@]1(O)CC[C@H]2[C@@H]3CCC4=CC(=O)CC[C@@H]4[C@H]3CC[C@@]21CC` [LEVONORGESTREL], the Inhibition in test [1] came out at 13.61%; in test [2] it was 3.12%; in test [3], 2.67%.

Take `CCOC(=O)[C@H](CCc1ccccc1)N[C@@H](C)C(=O)N1[C@H](C(=O)O)C[C@@H]2CCC[C@@H]21`: the Inhibition is 20.74% in test [1], 1.9% in test [2] and -1.7% in test [3].

As to `CCC1=C[C@H]2CN(C1)Cc1c([nH]c3ccccc13)[C@@](C(=O)OC)(c1cc3c(cc1OC)N(C)[C@H]1[C@@](O)(C(=O)OC)[C@H](OC(C)=O)[C@]4(CC)C=CCN5CC[C@]31[C@@H]54)C2.O=C(O)C(O)C(O)C(=O)O.O=C(O)C(O)C(O)C(=O)O`, the Inhibition in test [1] is 8.46%; in test [2], 4.55%; in test [3] it was -7.91%.

`O=S(=O)([O-])CCS.[Na+]` [MESNA]: the Inhibition in test [1] came out at 6.51%; in test [2], 4.45%; in test [3], 1.48%.

Take `Cl.c1ccc(CC2=NCCN2)cc1` [TOLAZOLINE HYDROCHLORIDE]: the Inhibition in test [1] was 3.87%; in test [2] it was 2.51%; in test [3], -1.43%.

Take `Nc1nc2c(ncn2COCCO)c(=O)[nH]1` [ACYCLOVIR]: the Inhibition in test [1] is 6.29%; in test [2] it was 4.6%; in test [3], -1.27%.

Take `C[C@H]1C[C@@H]2[C@H]([C@@H](O)C[C@@]3(C)[C@H]2CC[C@]3(O)C(=O)CO)[C@@]2(C)C=CC(=O)C=C12` [METHYLPREDNISOLONE]: the Inhibition in test [1] is 20.28%; in test [2], 2.95%; in test [3] it was -7.56%.

In the case of `C[C@]12CCC(=O)C=C1CC[C@@H]1[C@@H]2C(=O)C[C@@]2(C)[C@H]1CC[C@]2(O)C(=O)CO` [CORTISONE], the Inhibition in test [1] is 16.58%; in test [2], 4.46%; in test [3], 0.81%.
